FMDV inh – High Throughput Screening for Foot and Mouth Disease Virus Antivirals; FMDV antiviral cell-based qHTS; Potency, µM (doses to about 57.9 µM), actives largely listed as inhibitors; 410,000 compounds, 1.2% hits; AID 1159524, 2015; calls by dose curve; tested in HEK293T cells; note: read-out not given here; nearly all actives have a fitted effect of over 45% in size
HCMV antiviral – qHTS Assay for inhibitors of the human cytomegalovirus (HCMV); HFF cells, HCMV-luciferase reporter, 72 h; active compounds read low; activity change, negative = inhibition, % at 57.5 µM; 410,000 compounds, 4.5% hits; in the data active = activity change below about -60%; inconclusive = no clear call, values can overlap the other calls; inactive = above about -39%
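Steps: HFFs plated, 16 h 37C; compounds added; HCMV-luciferase added to MOI 1 PFU/cell; 72 h 37C; OneGlo reagent, 5 min room temperature; luminescence read, normalized to controls.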
AmpC no deterg – qHTS Inhibitors of AmpC Beta-Lactamase (assay without detergent) | P00811 | AmpC nitrocefin hydrolysis, absorbance 480 nm, 0.0001% Triton | Potency, µM (titrated, usually from 57.1 µM), hits mostly inhibitors | 330,000 compounds, 0.52% hits | AID 485341, 2010; note: nearly all actives have a fitted effect of over 20% in size
Target sequence (P00811 whole entry, looked up): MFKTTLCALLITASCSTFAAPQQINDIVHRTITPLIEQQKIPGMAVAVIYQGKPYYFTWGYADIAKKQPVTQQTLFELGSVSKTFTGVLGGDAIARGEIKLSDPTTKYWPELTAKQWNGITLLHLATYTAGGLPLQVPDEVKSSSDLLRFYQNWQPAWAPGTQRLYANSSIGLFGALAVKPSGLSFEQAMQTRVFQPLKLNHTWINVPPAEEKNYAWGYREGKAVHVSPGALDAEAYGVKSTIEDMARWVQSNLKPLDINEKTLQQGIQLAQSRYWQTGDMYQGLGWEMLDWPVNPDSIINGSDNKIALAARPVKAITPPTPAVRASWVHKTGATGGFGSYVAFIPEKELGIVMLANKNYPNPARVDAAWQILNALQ
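20 mM phosphate pH 7.0 + 0.01% (detergent screen) or 0.0001% Triton X-100; 5.3 nM AmpC reagent; cpd preinc 15 min RT; nitrocefin (800 uM stock) to start; A480 q20 s × 4 min; Activity was normalised to no-enzyme and no-compound control wells.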
AmpC detergent – qHTS Inhibitors of AmpC Beta-Lactamase (assay with detergent). P00811. AmpC hydrolysis of nitrocefin, absorbance 480 nm, 0.01% Triton. Potency, µM (series often up to 114 µM), usual class: inhibitors. 370,000 compounds, 0.041% hits. AID 485294, 2010; note: nearly all actives have a fitted effect of over 25% in size
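20 mM phosphate pH 7.0 + 0.01% (detergent screen) or 0.0001% Triton X-100; 5.3 nM AmpC reagent; cpd preinc 15 min RT; nitrocefin (800 uM stock) to start; A480 q20 s × 4 min; Activity was normalised to no-enzyme and no-compound control wells.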
HCV inh – qHTS Assay for Inhibitors of Hepatitis C Virus (HCV) | AID 651820, 2012 | Huh7.5.1 HCVcc-Cre infection, luciferase reporter, 44 h | Potency, µM (doses to about 41.8 µM), hits mostly inhibitors | 340,000 compounds, 3.4% hits
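HCVcc-Cre virus at an moi near 0.5 was added right after compound to cells cultured 4 h from seeding (1,000 cells/well). Luciferase activity was determined 44 h later, 15 min after substrate addition at RT.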
Of the large screens only hits and unclear results are named; the others gave an inactive call. In the library only some 7.3% were active in any assay of this set; here they are far more common. Unless noted, calls come from the whole dose curve; as a rule, active = well fitted curve in the direction sought with a large enough effect; inconclusive = small, poorly fitted or top-dose-only effect, or another doubt; inactive = no such curve, though single readings can be large; an effect the other way counts as inactive or inconclusive.

CCOC(=O)/C(=C\c1ccccc1)C(=O)c1cc(C(C)=O)c(Nc2ccccc2)s1	FMDV inh 14µM, HCMV antiviral -105, HCV inh 7.1µM
O=C(CCS(=O)(=O)Cc1ccccc1)Nc1ncc([N+](=O)[O-])s1	HCMV antiviral -96, HCV inh inconclusive
CS(=O)(=O)N(CC(=O)NC1CC2CCC1C2)c1cccc(C(F)(F)F)c1 (stereo not given)	HCMV antiviral -103
COC(=O)[C@H]1[C@H](CO)[C@H]2Cn3c(cccc3=O)[C@@H]1N2Cc1ccncc1	none (no result: FMDV inh, AmpC no deterg, AmpC detergent, HCV inh)
CCOc1ccc2nc(NC(=O)C3CCCN(S(=O)(=O)c4cccs4)C3)sc2c1 (stereo not given)	FMDV inh inconclusive, AmpC detergent inconclusive, HCV inh 14µM
Cc1coc2cc3oc(=O)c(CCC(=O)NCc4ccccn4)c(C)c3cc12	AmpC detergent inconclusive, HCV inh 1µM
CCOC(=O)c1cnn(-c2cccc(Cl)c2)c1C1CCN(C(=O)OC(C)(C)C)CC1	FMDV inh inconclusive (no result: AmpC no deterg, HCV inh)
Cc1cccc(NC(=O)c2ccccc2NC(=O)c2ccco2)c1	AmpC no deterg 6.3µM, HCV inh inconclusive
C=CCn1c(SCC(=O)Nc2sccc2C(N)=O)nc2sc(CC)cc2c1=O	FMDV inh 25µM, HCMV antiviral -78, HCV inh 11µM
CCCN=C(C)C1=C(O)c2ccccc2C1=O	none
CCN(C(=O)COC(=O)c1[nH]c(C)c(C(C)=O)c1C)c1c(N)n(Cc2ccccc2)c(=O)[nH]c1=O	HCV inh inconclusive
O=C(c1ccc(N2CCN(C(=O)c3ccc(F)cc3F)CC2)cc1)c1cccc(F)c1	FMDV inh inconclusive, HCV inh 11.2µM
CC(C)(C)c1cc(C(c2cccnc2)N2CCN(CCO)CC2)cc(C(C)(C)C)c1O (stereo not given)	HCMV antiviral -102, AmpC detergent inconclusive, HCV inh 10µM (no result: FMDV inh)
CNC(=S)N/N=C/c1c(C(=O)OC)cnn1-c1ccc(F)cc1F	FMDV inh inconclusive
O=C(C[n+]1ccccc1)N1c2ccccc2Sc2ccccc21	HCMV antiviral -75, HCV inh inconclusive
C=CCNc1nc(Nc2ccc([N+](=O)[O-])cc2)nc(N2CCCC2)n1	FMDV inh inconclusive, HCV inh inconclusive
CC(C)(C)C(=O)Cn1c(=O)n(CCCCCC(=O)NCc2ccc3c(c2)OCO3)c(=O)c2sccc21	HCMV antiviral inconclusive (no result: AmpC no deterg, HCV inh)
COc1ccc(OC)c(CNS(=O)(=O)c2ccccc2Br)c1	none (no result: FMDV inh, AmpC no deterg, AmpC detergent, HCV inh)
Cc1cc(S(=O)(=O)NCCN2CCOCC2)c(C)s1	AmpC detergent inconclusive
O=c1[nH]c(=S)[nH]c(O)c1N=Nc1ccc(SC(F)F)cc1	HCMV antiviral -61
CC(=O)Nc1sc2c(c1C(c1ccccc1)N1CCOCC1)CCCC2 (stereo not given)	FMDV inh inconclusive
FC(F)(F)c1ccc2c(c1)n(Cc1ccccc1)c1[n+]2CCCCC1	HCMV antiviral -66
COC(=O)c1cc(OC(C)C)ccc1NC(=O)[C@@]1(Sc2ccc(OC)cc2)CC(=O)N[C@@H]1c1ccc(OC)cc1	none (no result: FMDV inh, AmpC no deterg, AmpC detergent, HCV inh)
COc1ccc(-c2cc(C(=O)NNC(=O)c3csc(N4CCOCC4)n3)c3ccccc3n2)cc1	HCV inh inconclusive
CCOc1ccc2nc(NC(=O)CS(=O)(=O)c3ccc(C)cc3)sc2c1	none
COc1cc(=O)n2c(c1C(=O)NCc1ccco1)CCN(Cc1ccc3ccccc3c1)CC2	none (no result: HCMV antiviral, AmpC no deterg, AmpC detergent, HCV inh)
CCCOc1ccccc1NC(=O)/C=C/c1ccc(OC)c(S(=O)(=O)N2CCOCC2)c1	none (no result: AmpC no deterg, AmpC detergent, HCV inh)
COc1ccc(-c2csc(NC(=O)CN3C(=O)C4CC=CCC4C3=O)n2)cc1OC (stereo not given)	FMDV inh inconclusive, HCMV antiviral -111, HCV inh inconclusive (no result: AmpC no deterg, AmpC detergent)
O=C(CSc1nnc2c(n1)[nH]c1ccccc12)N1CCCCC1	HCMV antiviral inconclusive, HCV inh inconclusive
CC(=O)NCCc1nc2ccccc2n1CCCCOc1ccc(Cl)cc1	FMDV inh inconclusive (no result: AmpC no deterg, HCV inh)
CN(C)c1ccc(C(=O)NCc2ccc3c(c2)CCN3C(=O)c2ccccc2)cc1	none (no result: AmpC no deterg, HCV inh)
CC(C)c1ccccc1OCC(=O)Nc1nnc(C2CC2)s1	HCMV antiviral inconclusive

Screens as filed in PubChem.
